High-throughput results: PubChem BioAssay, National Center for Advancing Translational Sciences (NCATS)
An excerpt weighted towards active compounds, which were near 12% of everything screened.
HP1b chromo inh: HP1-beta chromodomain-methylated histone interaction inhibition. P83916. AlphaScreen HP1-beta / biotin-H3K9me3 peptide binding. Potency, µM (highest dose often 114 µM), inactives show at the top dose activity change, negative = inhibition, hits mostly inhibitors. 390,000 compounds, 0.56% hits; further: potency means the concentration at half of the fitted maximal effect; nearly all actives have a fitted effect of over 70% in size
Target sequence (P83916 whole entry, looked up): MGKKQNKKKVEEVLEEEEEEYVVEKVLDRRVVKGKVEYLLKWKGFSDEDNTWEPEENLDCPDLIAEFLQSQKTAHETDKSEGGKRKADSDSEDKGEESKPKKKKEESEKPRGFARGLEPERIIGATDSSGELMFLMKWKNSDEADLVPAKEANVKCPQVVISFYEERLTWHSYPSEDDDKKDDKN
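HP1-beta protein (50 nM final) preincubated 30 min at room temperature with biotinylated H3(1-18)K9me3 peptide (50 nM) in PBS pH 7.4, 0.01% Tween-20, then compound added for 30 min. AlphaScreen streptavidin donor/nickel chelate acceptor beads (10 ug/mL final), 30 min dark, luminescence read.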
BAZ2B block: BAZ2B (human) inhibition. Q9UIF8. AlphaScreen BAZ2B-H3K14Ac peptide displacement. Potency, µM (doses to about 114 µM), for the others: at the highest dose activity change, negative = inhibition, usual class: inhibitors. 360,000 compounds, 4.4% hits; further: potency means the concentration at half of the fitted maximal effect; on the % scale 0 is the no-effect control and ±100 the full control effect; nearly all actives have a fitted effect of over 60% in size
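Inhibition is scored as reduced AlphaScreen emission. The BAZ2B/b-H3(5-23)K14Ac complex (50 nM each) in PBS pH 7.4, 0.01% Tween-20 meets compound (up to 110 uM) for 30 min at RT before bead addition.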
PLK1 PBD block: blocks phosphopeptide binding to human PLK1 polo-box domain; Plk1 PBD binding of FITC phosphopeptide, fluorescence polarization; P53350; AID 720504; Potency, µM, inactives show max response, negative = inhibition, usual class: inhibitors; 360,000 compounds, 2.8% hits; further: potency means the concentration at half of the fitted maximal effect; series mostly up to about 57 µM; on the % scale 0 is the no-effect control and ±100 the full control effect; nearly all actives have a fitted effect of over 65% in size
G9a block: inhibitors of human histone lysine methyltransferase G9a; Q96KQ7; G9a H3K9 monomethylation, AlphaScreen, 2 h; Potency, µM (titrated, usually from 102 µM), without a hit: at the highest dose activity, negative = inhibition, hits mostly inhibitors; 350,000 compounds, 8.8% hits; AID 504332; further: potency means the concentration at half of the fitted maximal effect; on the % scale 0 is the no-effect control and ±100 the full control effect; nearly all actives have a fitted effect of over 75% in size
Target sequence (Q96KQ7 913-1193 limits assumed): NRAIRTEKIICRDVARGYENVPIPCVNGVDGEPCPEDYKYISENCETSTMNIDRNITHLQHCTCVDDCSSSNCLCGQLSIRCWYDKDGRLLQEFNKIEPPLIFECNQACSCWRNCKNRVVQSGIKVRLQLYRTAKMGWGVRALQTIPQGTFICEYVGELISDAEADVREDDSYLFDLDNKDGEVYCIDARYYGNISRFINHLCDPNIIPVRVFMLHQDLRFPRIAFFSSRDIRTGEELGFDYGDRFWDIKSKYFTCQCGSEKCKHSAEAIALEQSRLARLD
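Compounds were preincubated with 20 nM G9a for 15 min, after which biotinylated H3K9 peptide (500 nM) and SAM (20 uM) started a 2 h room-temperature reaction. Monomethylated product was quantified by antibody-based AlphaScreen chemiluminescence.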
PI5P4K alpha inh: blocks human PI5P4K alpha kinase activity; PI5P4Kalpha enzyme, ADP-Glo luminescence, 60 min; hits give low values; 330,000 compounds, 1.2% hits; P48426; max response, %; AID 652105; active means max response of -50% or lower; inconclusive means between -30% and -50%; inactive means -30% or higher; further: value at the top dose of about 77 µM; on the % scale 0 is the no-effect control and ±100 the full control effect
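Enzyme plus substrate dispensed, test compounds pinned in, then ATP (5 microM final) added. After 60 min at RT, ADP-Glo reagent 1 for 45 min and reagent 2 for 30 min preceded luminescence imaging.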
JMJD2A Tudor inh: blocks the human JMJD2A Tudor domain; AID 504339; 390,000 compounds, 4.4% hits; Potency, µM (top dose mostly 114 µM), without a hit: at the highest dose activity change, negative = inhibition, most hits filed as inhibitors; O75164; AlphaScreen JMJD2A-Tudor / H3K4me3 peptide binding; further: potency means the concentration at half of the fitted maximal effect; on the % scale 0 is the no-effect control and ±100 the full control effect; nearly all actives have a fitted effect of over 50% in size
* hit, by the source's call; ? = inconclusive; · = not tested or not shown; ! = not confirmed by another sample; [ ] = dose if it differs, or a comment. Unless noted, the call rests on the fitted dose curve; in most records, active means well fitted curve in the direction sought with a large enough effect; inconclusive means small, poorly fitted or top-dose-only effect, or another doubt; inactive means no such curve, though single readings can be large; an effect the other way counts as inactive or inconclusive.

SMILES	HP1b chromo inh	BAZ2B block	PLK1 PBD block	G9a block	PI5P4K alpha inh	JMJD2A Tudor inh
CSc1ccc(-c2nc3cccc(C)n3c2Nc2ccc(Cl)cc2)cc1	14%	-35%	·	?	·	?
CN1CCN(C(=O)c2ccc3c(c2)N(Cc2ccc(Cl)cc2)C(=O)c2ccccc2S3(=O)=O)CC1	22%	-15%	·	?	·	-17%
C/C(=N\Nc1ccc(F)cc1)c1ccc(N2CCOCC2)c(F)c1	32%	-19%	?	28µM*	3	-25%
S=c1[nH]nc(Cc2ccccc2)n1-c1ccc(Cl)cc1	1%	-25%	-24%	?	-7	79µM*
O=C(/C=C/c1ccco1)Nc1cccc(NC(=O)/C=C/c2ccco2)n1	-7%	?	-1%	10µM*	-58*	?
CCCCOc1ccc(Nc2cc(Cl)ccc2C(=O)O)cn1	-30%	71µM*	24µM*	30%[0.501 µM]	1	?
O=c1cc(-c2ccccc2)n(S(=O)(=O)c2ccc3ccccc3c2)o1	-19%	·	?	·	-16	45µM*
Cc1ccc(OCC(=O)c2c(N)n(C)c(=O)n(C)c2=O)c([N+](=O)[O-])n1	20µM*	25µM*	?	60%[12.7 µM]	-50*	?
COc1ccc(-c2[nH]ncc2CN2CCSCC2)c(OC)c1	17%	-3%	6%	2%	-1	-6%
COc1cccc(C(=O)NC(c2ccc(Cl)cc2)c2cc(Cl)c3cccnc3c2O)c1 (configuration not stated)	8%	5%	·	18%[59 µM]	·	-1%
O=C(N/C(=C/c1cccc(Br)c1)C(=O)N1CCOCC1)c1ccco1	·	·	4%	·	0	·
Fc1ccc(-c2nc3ccccc3[nH]2)cc1	50%	2%	?	·	5	-7%
O=[N+]([O-])c1cccc(OCCN2CCC(Cc3ccccc3)CC2)c1	?	56µM*	-14%	11µM*	-7	14µM*
Cc1ccc(S(=O)(=O)N2CCCCC2)cc1NS(=O)(=O)c1ccccc1F	-10%	·	-15%	·	2	-21%
COc1ccccc1N1CCN(c2nc3ccc(C)cc3n3nnnc23)CC1	52%	-1%	·	?	·	6%
CC1CCCN(C(=O)CN2CCN(C(=O)c3ccco3)CC2)C1 (configuration not stated)	34%	-6%	-13%	25µM*	3	-3%
CC1CCN2c3cc(Cl)ccc3CC3(C(=O)OC(C)(C)OC3=O)C2C1 (configuration not stated)	9%	·	·	·	·	1%
COc1ccc(N2CC(NC(=O)c3cccs3)CC2=O)cc1OC (configuration not stated)	17%	-10%	·	-3%[59 µM]	·	-7%
CCOc1ccc(N2CC(C(=O)Nc3ccc(S(=O)(=O)N4CCCC4)cc3)CC2=O)cc1 (configuration not stated)	18%	-2%	-3%	35µM*	1	-5%
c1ccc(Nc2ccccn2)cc1	?	1%	24µM*	6%[59 µM]	-11	22µM*
Cc1ccc(S(=O)(=O)Nc2cc(C(=O)NCCN(C)C)ccc2N2CCCC2)cc1	10%	-15%	-5%	?	13	-19%
Cc1nc(N(C)C)c2sc(=S)n(C)c2n1	63%	-3%	-13%	9%	3	-11%
COc1ccc(-c2ccc(CCC(=O)O)n2-c2ccc(Cl)cc2C)cc1	2%	?	·	?	·	?
C[C@]12C=CC(=O)C=C1CCC1C2C(=O)C[C@]2(C)C1CC[C@]2(O)C(=O)CO (some centres not stated)	·	·	·	-11%[2.33 µM]	·	·
CCc1cccc(CC)c1-n1c(-c2cccnc2)n[nH]c1=S	22%	-23%	-3%	?	-18	?
Cc1ccc(Cl)c(OCC(=O)Nc2sc(C)c(C)c2C#N)c1	4%	-3%	-20%	45µM*	-2	-22%
